Measurements reported in PubChem BioAssay (NCATS).

target: Glucocorticoid receptor (Homo sapiens) (UniProt P04150); assay: GR-GFP Redistribution (AID 450); settings: U2OS GR-GFP nuclear translocation, laser cytometry, 2 h
Potency means the concentration at half of the fitted maximal effect.

Sequence of Glucocorticoid receptor (Homo sapiens) (P04150 whole entry, looked up): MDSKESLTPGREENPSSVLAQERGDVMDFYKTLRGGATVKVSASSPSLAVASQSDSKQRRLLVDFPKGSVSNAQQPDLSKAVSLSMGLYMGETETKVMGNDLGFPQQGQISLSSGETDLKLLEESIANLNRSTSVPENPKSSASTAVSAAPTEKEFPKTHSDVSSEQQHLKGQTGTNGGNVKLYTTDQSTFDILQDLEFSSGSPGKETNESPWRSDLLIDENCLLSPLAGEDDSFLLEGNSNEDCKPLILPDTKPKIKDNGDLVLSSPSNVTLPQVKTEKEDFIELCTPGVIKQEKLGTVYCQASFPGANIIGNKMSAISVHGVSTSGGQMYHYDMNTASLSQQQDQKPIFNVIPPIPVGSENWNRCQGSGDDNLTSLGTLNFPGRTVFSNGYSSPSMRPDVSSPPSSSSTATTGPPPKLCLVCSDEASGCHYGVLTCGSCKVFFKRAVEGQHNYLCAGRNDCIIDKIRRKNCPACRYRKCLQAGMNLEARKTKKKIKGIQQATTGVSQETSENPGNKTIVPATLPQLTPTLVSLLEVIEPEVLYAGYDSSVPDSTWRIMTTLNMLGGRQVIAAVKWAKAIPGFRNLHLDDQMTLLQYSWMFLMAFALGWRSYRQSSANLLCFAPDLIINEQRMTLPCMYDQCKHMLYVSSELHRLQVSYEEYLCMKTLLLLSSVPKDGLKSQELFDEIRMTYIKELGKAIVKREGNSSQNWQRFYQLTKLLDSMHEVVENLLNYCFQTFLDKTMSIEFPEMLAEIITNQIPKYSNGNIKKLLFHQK

Potency, inactive:
Cc1ccc(Nc2nnc(-c3ccc4c(c3)OCO4)o2)c(C)c1 > 46 µM
CN[C@@H](c1ccncc1)[C@@H](NC)c1ccncc1 > 46 µM
Cc1cnc(CNc2nc(-c3cccnc3)nc3ccccc23)cn1 > 46 µM
C(=N/Nc1nnc2c(n1)[nH]c1ccccc12)/c1cccnc1 > 46 µM
CC(C)[C@@H]1OC(=O)C=CC=CC=CC=CC=CC[C@@H](O)[C@H](C)[C@@H](O)C[C@H](O)C[C@H](O)C[C@H](O)C[C@H](O)C[C@H](O)C[C@H](O)C=C[C@@H]1C > 46 µM
COc1ccc2c(c1)Cc1cc(N=[N+]([O-])c3ccc4c(c3)Cc3cc(OC)ccc3-4)ccc1-2 > 46 µM
Nc1nc(SC/C=C\c2ccccc2)c2[nH]cnc2n1 > 46 µM
O=C(CC(=O)c1ccncc1)c1ccccc1 > 46 µM
O=c1oc2cc(N=Cc3ccc4c(c3)OCO4)ccc2c2ccccc12 > 46 µM
CSC1(SC2=NCCN2)SC2(NCCN2)S1 > 46 µM
O[C@@H](C1=C/C(=C\c2ccncc2)c2ccccc21)c1ccncc1 > 46 µM
Nc1nc(SCCc2ccccc2)c2[nH]cnc2n1 > 46 µM
Nc1nc(SCc2ccccc2[N+](=O)[O-])c2[nH]cnc2n1 > 46 µM
O=S(=O)(c1cnccc1N1CCN(CCO)CC1)N1CCCC1 > 46 µM
COc1ccc(Oc2ncc3nc(C)c(=O)n(-c4ccc(OC)cc4)c3n2)cc1 > 9.22 µM
Cn1ncc2c(NCCc3ccccc3)nc(Cl)nc21 > 46 µM
C/C(=N/Nc1ccc2ccccc2n1)c1ccccc1O > 46 µM
Nc1[nH]c(=S)[nH]c(=O)c1N=Nc1c(Br)cc(S(N)(=O)=O)cc1Br > 46 µM
COc1ccc(C[C@@H]2C(=O)N[C@H](C)C(=O)N(C)[C@@H]3Cc4ccc(cc4)Oc4cc(ccc4O)C[C@H](C(=O)N[C@@H](C)C(=O)N[C@H](C)C(=O)N2C)N(C)C3=O)cc1 > 46 µM
O=C(O)c1ccc(SSc2ccc(C(=O)O)cn2)nc1 > 46 µM
Cc1ccc(S(=O)(=O)Nc2cc(=O)[nH]c3c2CCC3)cc1 > 46 µM
BrC(c1cccc2ccccc12)c1cccc2ccccc12 > 46 µM
c1ccc(C[C@@H](Nc2cccnc2)c2ccccc2)cc1 > 46 µM
N=C(N)S[C@H]1c2ccccc2-c2cc([N+](=O)[O-])ccc21 > 46 µM
CC(C)(C)C(=O)[C@H]([C@@H](c1ccccc1)N1CCOCC1)N1CCOCC1 > 46 µM
O=C(O)CCc1nc(-c2ccccc2-n2cccc2)no1 > 46 µM
O=C(O)/C(=C\c1ccccc1)Cc1ccccc1 > 46 µM
O=S(=O)(O)c1cc(O)c2c(N=Cc3ccccc3O)cc(S(=O)(=O)O)cc2c1 > 46 µM
Cn1c(=S)c2[nH]c(SCc3cccnc3)nc2n(C)c1=O > 46 µM
CC(C)N1CCN(c2ccncc2S(=O)(=O)N2CCCCC2)CC1 > 46 µM
Cc1cc2c(cc1C)NC1=C(N2)O[C@H](c2c[nH]c3ccc(COc4ccccc4)cc23)C1=O > 46 µM
COc1cc(Cl)c(CC(=O)c2c[nH]c3ccccc23)cc1OC > 46 µM
Cc1ccc2c(c1)N[C@H](c1ccc(C(=O)O)cc1)c1cccn1-2 > 46 µM
COc1ccc2c(Cl)cc(NC(=S)Nc3ccccc3)nc2c1 > 46 µM
c1ccc2c(c1)-c1nc3ccccc3cc1[C@H]2N1CCOCC1 > 46 µM
Nc1cccc(OCc2nc(N)nc(N)c2-c2ccc(Cl)cc2)c1 > 46 µM
CC1=C/C(=C(/c2ccc(O)c(C)c2)c2ccccc2C(=O)O)C=CC1=O > 46 µM
N#C/C(=C\Nc1ccccn1)C(=O)c1ccco1 > 46 µM
Cn1c(=O)c2[nH]c(CCCCc3nc4c([nH]3)c(=O)n(C)c(=S)n4C)nc2n(C)c1=S > 46 µM
